PBM binding z-score data for 40 sequences are collected here from the supplement of paper PMC6555819.

The test system of this assay is VDR:RXRa (NR concentration 270 nM, RXRa partner concentration 90 nM). As to the kind of experiment: PBM binding z-score (relative to random genomic background probes); higher = stronger binding; sequences stand for … in GC…GCGATTGACAGCGTAGAATGAAGG
The method, then:
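Protein-binding microarray (Agilent 4x180K custom design, double-stranded 60-nt probes: 5' GC cap, 34-nt variable region, 24-nt constant primer region; full probe sequence given). Purified or IVT nuclear receptor:RXRα heterodimers (3:1 NR:RXRα, mostly 270:90 nM) or homodimers were incubated for 1 h in PBS with 2% milk and no ligand, then detected with Alexa488 antibodies. Fluorescence from o1-orientation probes (~5 replicates averaged) was converted to z-scores against 500 random hg19 background probes. Variable regions are seed direct-repeat (DR0–DR5) sites, all their single-nucleotide variants and half-site ablations.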
CCTTACGGGTCACGAGGTTATAGCCCGACGAGCG displayed a PBM binding z-score of 5.11.
Next, CCTGCTAGGTCAATGGTCAGCGAAAGCAGCTCGC: 0.881; AAAACGAGGGCACGCTGAGTTGATAGCAGAGTAG: 2.53.
Under CGAACTCGGTCAGAACAGGACAGTGAAGGATGAT stands -0.191.
Next, CAAACTAGGTGAAGAGGTCAAAGTCCGCTTCCCG: 4.67.
Turning to CATACAGGGTCAGATAGGCCAGAGTAGGGACGGC, the PBM binding z-score is 3.2.
Next, GCGACTGGGGCAAAGTAGGTTACCATAAGGTTGG: -0.0639; TCAAATAGGTAAAAGGTGAAAGTCGGTGTGGTAA: 1.79.
Next, GCTACTGGGGCAAAGCAGGTTACCATAAGGTTGG: 0.028; CAAACTAGGTCAAGAGGTCAAAGTACGCTTCCCG: 6.22; ACTACCAGGCCAAGTTTGGGTCACTCAAACAAAG: 1.08.
Take GCTCGGAGGACAAGGTCAGAGCCTTGTCCGTAGA: the PBM binding z-score turned out to be 1.43.
Next, CCTTACGGGTCACTCCAGTTTATAGCATCGGAGT: 5.1; TCGAGTTGGTCACGGAGGTCACACACGACGGGTA: 5.91; AGTCAAAGTTGACTAGGTAACGTAAGATTCAGCT: 0.000813.
Under TCTATCAGGCCAGAGGGTCACTCAAGAGGTACGG stands 2.03; under TAGCCTATGTCATGCGGGCCAGTATAGTGTCGGC, -0.45.
For the sequence GCGACTGGGGCAATGCAGGTTACCATAAGGTTGG, the PBM binding z-score is -0.0726.
As to CGACCAAGGTCAGCAGGTCAGTGAAAGCGACGTG, the PBM binding z-score is 3.67.
Next, CCTACTGGGCCATTCAGAGGCCATTGATCATATG: -0.232.
Next, CCTAATGGGCCATTCAGAGGTCATTGATCATATG: 4.1; CAAACTAGGTCAAGGTCAAAGTGGGTTTGTGCCA: 5.74; CTTTACGGGTCACTGACAGGTTATAGCATTTGGA: 3.94.
Next, TTATCAAGGTGAAGGTCGTTGATCCCTCTGTAGA: 1.55; TCATATAGGTAAACAGGTAAAAGTCCGTAAGTTA: 1.29; CCTAGTTGGTCAGGGTCACACACGCTATAGGTAC: 4.17.
As for TGAATGAGGTTAAAGATTAGGGAACGTGGCGTCG, the PBM binding z-score stood at 1.44.
Next, ATATGTAGGTTAGCTGGGCTCATTCAGACTAGGC: -0.0839; ATCGAAAGGTCGAGGGTGAGTATACCCACCCGAA: 2.68.
Under TCATATAGGTAAAGGTGAACGTCGAACGATATGA stands 0.748; under TATACAGGGTCACAGGCCAGAGTACGAATGTCGA, 4.92; under CTCGAAAGGTCGTGCTCCGGTGAGTATACCAAAC, 3.48.
Next, CCTGCTAGGTCAATGGTCGGCTAAAGCAGCTCGC: 1.07; CCTACTGGGCCAAAAAGGTCATTGCTGCCGATAA: 4.46; TCTTGTAGATCAACAGGAGGTTAAAAAAGATCGA: 0.744.
As for GCGACTGTGGCATCAGCAGGTTACCATAACTTAA, the PBM binding z-score was -0.319.
Next, AGTCAAAGTCCAGGACGAGGTAACGTAAAGCACG: -0.202; AGTCAAAGTTCAGGACGAGTTAACGTAAAGCACG: 2.96.
Sequence AATACAGGGTCATCGTAGGCCAGGGTACGCACAG had a PBM binding z-score of 5.25.
In turn, CAAACTAGGTCGAAGGTCAAAGTCGAGCCAACCA gave a PBM binding z-score of 4.45.
